Targets with a hit are over-represented here; the source holds about 8,800 in all. About 0.5% of all pairs of compound and target were hits.
What was measured:
Test in all cases: log2 fold change, soluble protein after heating vs DMSO (PISA); higher = thermal stabilisation; K562 lysate, 10 uM; active = over 0.2 and 3.5 SD of the protein, either way, in both replicates (recomputed)
[1] = compound: NCC(=O)Nc1ccc(-n2nc(C(F)(F)F)cc2-c2ccc3c(ccc4ccccc43)c2)cc1
Summary of the method: (§1)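 K562 pellets were dounce-homogenised in PBS pH 7.4 containing 1 mM MgCl2, and the crude extract, at 1 mg/mL protein, was exposed to 10 μM compound for 30 min. Aliquots were heated for 3 min across 48°C-58°C, pooled, brought to 0.5% NP-40 at 4°C and spun at 21,000xg for 90 min, with the supernatant taken as soluble protein. TMTpro 16plex LC-MS/MS with equalised channel sums quantified that protein. Values are log-two fold changes in thermal stability relative to solvent controls, taken from duplicates.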

vorinostat = compound: O=C(CCCCCCC(=O)Nc1ccccc1)NO [vorinostat]
Summary of the method: as §1

silmitasertib = compound: O=C(O)c1ccc2c(c1)nc(Nc1cccc(Cl)c1)c1ccncc12 [silmitasertib]
Summary of the method: as §1

[2] = compound: O=C1NC(=O)C(c2cnc3ccccn23)=C1c1cn2c3c(cc(F)cc13)CN(C(=O)N1CCCCC1)CC2
Summary of the method: as §1

entospletinib = compound: c1cn2cc(-c3ccc4cn[nH]c4c3)nc(Nc3ccc(N4CCOCC4)cc3)c2n1 [entospletinib]
Summary of the method: as §1

Measured: log2 fold change

FARSB (UniProt Q9NSD9)
Sequence of UniProt Q9NSD9 (Q9NSD9 whole entry, looked up): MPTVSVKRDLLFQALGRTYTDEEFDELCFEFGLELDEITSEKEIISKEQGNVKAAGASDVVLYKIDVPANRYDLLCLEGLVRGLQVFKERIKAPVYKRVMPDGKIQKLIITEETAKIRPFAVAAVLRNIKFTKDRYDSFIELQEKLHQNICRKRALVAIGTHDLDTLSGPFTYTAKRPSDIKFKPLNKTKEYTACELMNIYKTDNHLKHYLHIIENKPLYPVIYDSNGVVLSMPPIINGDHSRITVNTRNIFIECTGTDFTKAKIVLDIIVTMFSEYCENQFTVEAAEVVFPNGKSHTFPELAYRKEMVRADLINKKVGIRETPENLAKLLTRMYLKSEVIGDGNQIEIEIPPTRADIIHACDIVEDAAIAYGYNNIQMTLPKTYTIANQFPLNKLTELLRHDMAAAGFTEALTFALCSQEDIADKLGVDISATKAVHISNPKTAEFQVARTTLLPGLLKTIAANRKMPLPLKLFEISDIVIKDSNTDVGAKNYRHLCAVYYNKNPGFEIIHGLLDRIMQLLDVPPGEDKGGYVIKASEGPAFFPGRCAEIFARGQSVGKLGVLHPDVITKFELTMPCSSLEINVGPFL
inactive: [1] -0.01 | vorinostat 0.015 | silmitasertib 0.013 | [2] -0.013 | entospletinib 0.011

FAM53B (UniProt Q14153)
inactive: [1] 0.056 | vorinostat -0.06 | silmitasertib 0.049 | [2] 0.02 | entospletinib -0.003

FAM120B (UniProt Q96EK7)
Sequence of UniProt Q96EK7 (Q96EK7 whole entry, looked up): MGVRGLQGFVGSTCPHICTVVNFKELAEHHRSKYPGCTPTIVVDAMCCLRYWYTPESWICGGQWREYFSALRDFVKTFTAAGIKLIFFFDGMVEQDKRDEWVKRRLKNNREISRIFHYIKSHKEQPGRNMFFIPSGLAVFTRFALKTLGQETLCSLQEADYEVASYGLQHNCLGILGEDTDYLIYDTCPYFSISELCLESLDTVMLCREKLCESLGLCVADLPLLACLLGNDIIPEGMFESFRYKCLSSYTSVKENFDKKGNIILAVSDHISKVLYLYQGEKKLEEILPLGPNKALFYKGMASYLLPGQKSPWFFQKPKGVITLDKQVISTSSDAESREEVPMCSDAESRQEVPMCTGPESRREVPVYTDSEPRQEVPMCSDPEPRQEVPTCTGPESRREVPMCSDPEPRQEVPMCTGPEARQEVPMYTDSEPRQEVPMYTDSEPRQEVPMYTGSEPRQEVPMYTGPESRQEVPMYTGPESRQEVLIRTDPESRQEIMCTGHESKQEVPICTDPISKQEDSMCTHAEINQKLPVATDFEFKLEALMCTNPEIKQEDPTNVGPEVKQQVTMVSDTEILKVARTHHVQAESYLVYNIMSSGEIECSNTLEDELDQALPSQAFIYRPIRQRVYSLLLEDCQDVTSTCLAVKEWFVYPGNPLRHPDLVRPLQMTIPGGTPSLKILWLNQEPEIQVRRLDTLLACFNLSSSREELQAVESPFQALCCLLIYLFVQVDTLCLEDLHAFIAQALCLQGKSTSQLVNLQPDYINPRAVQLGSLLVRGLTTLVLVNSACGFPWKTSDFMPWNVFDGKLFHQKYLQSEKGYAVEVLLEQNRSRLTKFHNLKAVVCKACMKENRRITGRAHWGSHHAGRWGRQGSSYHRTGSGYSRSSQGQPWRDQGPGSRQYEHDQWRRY
inactive: [1] -0.002 | silmitasertib 0.041 | [2] -0.022 | entospletinib -0.001
active: vorinostat -0.299

FLAD1 (UniProt Q8NFF5)
active: vorinostat -0.397
inactive: [1] -0.012 | silmitasertib 0.102 | [2] -0.005 | entospletinib 0.037

FECH isoform 2 (UniProt P22830)
inactive: [1] -0.185 | vorinostat -0.401 | silmitasertib -0.03 | [2] -0.021 | entospletinib 0.977

ESPL1 (UniProt Q14674)
inactive: [1] 0.027 | vorinostat -0.21 | silmitasertib 0.098 | [2] 0.057 | entospletinib -0.066

FBRSL1, A0A3B3IRR3
inactive: [1] 0.043 | vorinostat 0.142 | silmitasertib -0.013 | [2] 0.069 | entospletinib -0.087

GFPT1 (UniProt Q06210)
active: vorinostat -0.409
inactive: [1] 0.034 | silmitasertib 0.004 | [2] 0.012 | entospletinib 0.019

FBXO38 (UniProt Q6PIJ6)
inactive: [1] -0.029 | vorinostat -0.393 | silmitasertib 0.34 | [2] -0.159 | entospletinib -0.173

DST (UniProt Q03001)
inactive: [1] 0.262 | vorinostat -0.035 | silmitasertib -0.02 | [2] 0.01 | entospletinib -0.03

EXTL2 (UniProt Q9UBQ6)
inactive: [1] -0.171 | vorinostat 0.189 | silmitasertib -0.053 | [2] 0.01 | entospletinib -0.036

ELAVL1 isoform 2 (UniProt Q15717)
inactive: [1] 0.042 | silmitasertib 0.059 | [2] -0.051 | entospletinib 0
active: vorinostat -0.326

EPHX2 (UniProt P34913)
active: vorinostat 0.243
inactive: [1] 0.002 | silmitasertib 0.002 | [2] -0.021 | entospletinib -0.058

FADS1, A0A0A0MR51
inactive: [1] 0.054 | vorinostat 0.093 | silmitasertib -0.003 | [2] -0.046 | entospletinib -0.028

ENSA isoform 3 (UniProt O43768)
Sequence of UniProt O43768 (O43768 whole entry, looked up): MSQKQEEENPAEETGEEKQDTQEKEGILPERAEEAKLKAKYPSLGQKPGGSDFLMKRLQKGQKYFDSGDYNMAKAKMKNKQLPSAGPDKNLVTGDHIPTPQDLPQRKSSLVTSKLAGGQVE
inactive: [1] -0.029 | vorinostat 0.144 | silmitasertib -0.019 | [2] 0.003 | entospletinib -0.014

GCDH (UniProt Q92947)
Sequence of UniProt Q92947 (Q92947 whole entry, looked up): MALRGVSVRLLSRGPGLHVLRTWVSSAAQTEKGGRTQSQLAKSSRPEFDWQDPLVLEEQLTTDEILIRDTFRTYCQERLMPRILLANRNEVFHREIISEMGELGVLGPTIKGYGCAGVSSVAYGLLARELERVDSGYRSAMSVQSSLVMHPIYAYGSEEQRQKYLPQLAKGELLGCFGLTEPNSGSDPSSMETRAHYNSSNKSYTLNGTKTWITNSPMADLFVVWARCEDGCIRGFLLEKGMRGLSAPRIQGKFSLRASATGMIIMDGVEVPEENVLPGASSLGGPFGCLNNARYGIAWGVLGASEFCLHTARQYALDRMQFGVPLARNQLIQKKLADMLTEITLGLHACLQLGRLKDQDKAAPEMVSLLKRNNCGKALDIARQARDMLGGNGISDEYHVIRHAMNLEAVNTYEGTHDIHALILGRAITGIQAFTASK
active: vorinostat 0.34
inactive: [1] 0.004 | silmitasertib 0.161 | [2] 0.187 | entospletinib 0.046

FASTKD2 (UniProt Q9NYY8)
inactive: [1] 0.008 | silmitasertib 0.044 | [2] 0.025 | entospletinib 0.013
active: vorinostat -0.524

DUS2 (UniProt Q9NX74)
active: silmitasertib 0.555
inactive: [1] -0.01 | vorinostat -0.014 | [2] -0.037 | entospletinib -0.042

EMP3 (UniProt P54852)
Sequence of UniProt P54852 (P54852 whole entry, looked up): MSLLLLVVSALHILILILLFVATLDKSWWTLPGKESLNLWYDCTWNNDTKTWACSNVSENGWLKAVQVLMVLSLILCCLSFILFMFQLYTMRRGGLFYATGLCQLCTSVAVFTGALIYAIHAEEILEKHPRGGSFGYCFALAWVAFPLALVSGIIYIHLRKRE
inactive: [1] 0.013 | vorinostat -0.022 | silmitasertib -0.05 | [2] -0.014 | entospletinib 0.144

FTL (UniProt P02792)
Sequence of UniProt P02792 (P02792 whole entry, looked up): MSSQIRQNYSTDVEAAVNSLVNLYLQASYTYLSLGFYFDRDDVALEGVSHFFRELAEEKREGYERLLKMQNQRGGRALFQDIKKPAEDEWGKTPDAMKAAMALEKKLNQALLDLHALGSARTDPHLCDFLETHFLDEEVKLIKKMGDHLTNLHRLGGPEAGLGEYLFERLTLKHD
inactive: [1] -0.064 | vorinostat 0.018 | silmitasertib 0.057 | [2] 0.011 | entospletinib -0.151

EED, A0A5F9ZI63
active: vorinostat -0.227
inactive: [1] -0.022 | silmitasertib 0.043 | [2] -0.018 | entospletinib 0.009

FMNL1 isoform 3 (UniProt O95466)
Sequence of UniProt O95466 (O95466 whole entry, looked up): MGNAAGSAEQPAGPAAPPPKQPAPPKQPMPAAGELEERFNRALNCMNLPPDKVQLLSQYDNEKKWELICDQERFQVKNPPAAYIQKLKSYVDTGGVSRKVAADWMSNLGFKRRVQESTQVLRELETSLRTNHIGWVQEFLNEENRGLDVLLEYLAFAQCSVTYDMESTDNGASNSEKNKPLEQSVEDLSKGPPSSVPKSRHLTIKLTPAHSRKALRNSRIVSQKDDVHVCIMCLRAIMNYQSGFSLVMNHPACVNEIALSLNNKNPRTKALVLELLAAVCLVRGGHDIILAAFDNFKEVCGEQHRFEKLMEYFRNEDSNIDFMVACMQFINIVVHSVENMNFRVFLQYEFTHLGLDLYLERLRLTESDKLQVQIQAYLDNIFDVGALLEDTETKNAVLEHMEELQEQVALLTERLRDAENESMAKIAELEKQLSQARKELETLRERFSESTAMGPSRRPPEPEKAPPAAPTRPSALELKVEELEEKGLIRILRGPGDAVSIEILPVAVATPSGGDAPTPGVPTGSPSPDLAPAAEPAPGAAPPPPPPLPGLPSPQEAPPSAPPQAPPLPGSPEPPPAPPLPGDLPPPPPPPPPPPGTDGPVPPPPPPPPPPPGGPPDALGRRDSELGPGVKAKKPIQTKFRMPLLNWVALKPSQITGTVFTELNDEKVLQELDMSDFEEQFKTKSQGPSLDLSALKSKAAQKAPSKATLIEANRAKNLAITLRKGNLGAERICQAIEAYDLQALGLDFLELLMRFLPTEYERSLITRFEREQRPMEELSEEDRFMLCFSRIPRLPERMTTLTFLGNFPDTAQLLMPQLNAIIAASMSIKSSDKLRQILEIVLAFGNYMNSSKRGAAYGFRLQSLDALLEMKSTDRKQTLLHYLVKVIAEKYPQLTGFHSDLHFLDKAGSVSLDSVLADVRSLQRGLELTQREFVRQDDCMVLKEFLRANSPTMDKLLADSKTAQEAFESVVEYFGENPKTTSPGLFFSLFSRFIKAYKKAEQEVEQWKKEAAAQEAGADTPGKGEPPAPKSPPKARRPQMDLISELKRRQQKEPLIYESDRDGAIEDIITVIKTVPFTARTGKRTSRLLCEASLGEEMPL
active: vorinostat -0.292
inactive: [1] 0.051 | silmitasertib -0.01 | [2] 0.071 | entospletinib -0.066

EPRS (UniProt P07814)
Sequence of UniProt P07814 (P07814 whole entry, looked up): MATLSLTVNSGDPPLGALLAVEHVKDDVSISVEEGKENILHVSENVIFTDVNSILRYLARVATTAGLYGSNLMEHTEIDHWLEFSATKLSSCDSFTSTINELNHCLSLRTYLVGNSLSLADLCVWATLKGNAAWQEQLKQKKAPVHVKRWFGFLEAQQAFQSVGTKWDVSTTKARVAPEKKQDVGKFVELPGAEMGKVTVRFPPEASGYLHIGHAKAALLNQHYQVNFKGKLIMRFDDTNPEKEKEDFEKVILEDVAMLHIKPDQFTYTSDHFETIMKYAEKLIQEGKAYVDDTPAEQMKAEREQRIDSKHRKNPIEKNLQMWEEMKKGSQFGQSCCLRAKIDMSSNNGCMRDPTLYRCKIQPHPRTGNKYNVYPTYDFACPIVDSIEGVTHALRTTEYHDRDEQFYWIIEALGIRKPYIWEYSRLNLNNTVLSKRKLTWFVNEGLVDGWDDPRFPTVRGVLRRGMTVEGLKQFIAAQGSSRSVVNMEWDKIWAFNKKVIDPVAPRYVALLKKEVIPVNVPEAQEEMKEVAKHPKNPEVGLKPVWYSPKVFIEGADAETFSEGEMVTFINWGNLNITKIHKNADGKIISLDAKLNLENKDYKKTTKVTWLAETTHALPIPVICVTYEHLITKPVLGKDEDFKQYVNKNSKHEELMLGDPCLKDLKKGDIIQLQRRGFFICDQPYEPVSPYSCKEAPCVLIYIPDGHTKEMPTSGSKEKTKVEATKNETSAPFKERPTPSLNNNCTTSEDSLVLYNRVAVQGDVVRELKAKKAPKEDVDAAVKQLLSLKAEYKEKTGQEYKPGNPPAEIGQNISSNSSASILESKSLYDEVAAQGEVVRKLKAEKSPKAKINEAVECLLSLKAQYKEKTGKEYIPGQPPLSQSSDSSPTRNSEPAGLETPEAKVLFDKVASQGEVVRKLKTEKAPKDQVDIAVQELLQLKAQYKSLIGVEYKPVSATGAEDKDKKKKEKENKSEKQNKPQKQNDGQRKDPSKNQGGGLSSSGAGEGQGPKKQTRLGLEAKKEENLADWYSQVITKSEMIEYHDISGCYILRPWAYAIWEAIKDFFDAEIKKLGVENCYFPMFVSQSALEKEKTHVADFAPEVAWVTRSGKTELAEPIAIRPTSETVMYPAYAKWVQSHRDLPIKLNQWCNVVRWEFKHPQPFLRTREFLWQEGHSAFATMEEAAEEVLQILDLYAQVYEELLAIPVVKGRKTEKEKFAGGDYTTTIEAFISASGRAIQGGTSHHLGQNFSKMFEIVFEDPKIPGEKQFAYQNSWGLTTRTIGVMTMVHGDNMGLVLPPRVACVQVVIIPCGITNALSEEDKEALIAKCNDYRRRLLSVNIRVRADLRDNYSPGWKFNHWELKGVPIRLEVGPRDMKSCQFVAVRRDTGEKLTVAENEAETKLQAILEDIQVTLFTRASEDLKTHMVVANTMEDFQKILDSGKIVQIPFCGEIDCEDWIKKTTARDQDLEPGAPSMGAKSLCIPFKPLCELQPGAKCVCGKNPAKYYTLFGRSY
inactive: [1] -0.01 | silmitasertib 0.037 | [2] 0.009 | entospletinib 0.021
active: vorinostat -0.365

FUBP3 (UniProt Q96I24)
inactive: [1] -0.001 | silmitasertib -0.032 | [2] 0.047 | entospletinib -0.065
active: vorinostat -0.325

FBXO45 (UniProt P0C2W1)
inactive: [1] -0.013 | silmitasertib 0.127 | [2] 0.021 | entospletinib -0.05
active: vorinostat -0.367

EBP (UniProt Q15125)
inactive: [1] 0.134 | vorinostat 0.1 | silmitasertib -0.033 | [2] 0.097 | entospletinib 0.013

GCLM (UniProt P48507)
inactive: [1] 0.007 | silmitasertib -0.013 | [2] 0.032 | entospletinib 0.021
active: vorinostat -0.277
